HSP90 refold inh: blocks HSP90-mediated luciferase refolding in reticulocyte lysate; Rabbit reticulocyte lysate, luciferase refolding luminescence, 3 h; inhibition, % at 5.6 µM; 290,000 compounds, 0.91% hits; AID 1789;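 active = inhibition above the screen-wide mean plus 3 SD, computed separately per campaign, cut at about 16% in these data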;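 also: inhibitors lower the luminescence because luciferase stays unfolded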
HSF1 inhib: HSF1 inhibition; NIH3T3-HGL HSE-luciferase, MG132-induced, luminescence 8 h; stronger effect = lower value; activity change, negative = inhibition, % at 7.5 µM (by protocol); 300,000 compounds, 0.77% hits;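 active = more than half of replicate wells show activity change below -50%, luminescence cut by over half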;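 also: luciferase reports HSF-1 transcriptional activity via heat shock element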
PG9 binder: PG9 antibody binding by small molecule; TR-FRET gp120-PG9 antibody binding; inhibition, % at 6.7 µM; 360,000 compounds, 0.43% hits; in the data active = inhibition above about 8.5%
GAA850 FXN act: frataxin GAA850 promoter activation | HEK293 lucGAA850 FXN promoter luciferase reporter, 24 h; percent of 10 µM SAHA response | activation, % at 6 µM | 360,000 compounds, 0.56% hits;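 active = activation above the average of all compounds screened plus 3 SD, cutoff fixed separately per campaign, cut at about 7.5% in these data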
SMARCA2 activ: activators of SMARCA2 function; MG213 cells, MMTV-luciferase reporter, dexamethasone, overnight; activation, % at 9.1 µM; 370,000 compounds, 1% hits; in the data active = activation above about 7.8%
AI-2 QS mod: modulators of Vibrio harveyi AI-2 quorum sensing system; Vibrio harveyi JMH597 AI-2 luminescence/OD600 ratio, 9 h; stronger effect = lower value; strain lacks LuxN and CqsS sensors; 0 = neutral-control median; activity change, % at 7.5 µM; 300,000 compounds, 0.4% hits; AID 2094; in the data active = activity change below about -75%, passing the limit was not always enough;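 also: luminescence divided by OD600 gain over 9 h not by final OD600 alone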
SMARCA2 conf: SMARCA2 activation, confirmation screen | activation, % at 9.1 µM | AID 652260 | shares compounds with SMARCA2 activ | MG213 cells, MMTV-luciferase with dexamethasone, luminescence, overnight; MG213 cells expressing E1A, Rb sequestered; DMSO wells 0%, reference activator 100% | 3,500 compounds, 30% hits;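 active = activation above its plate's cutoff, the mean activation of tested wells plus 3 SD, cut at about 7.9% in these data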
GAL4-VP16 Luc: activates GAL4-VP16 luciferase, flagging SMARCA2 activator hits; activation, % at 9.1 µM; shares compounds with SMARCA2 activ; 3,500 compounds, 41% hits; HEK293 GAL4-VP16 pG5luc reporter, luciferase luminescence; scaled: DMSO wells 0%, SAHA wells 100%;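 active = activation above the solvent-only control well mean plus 3 SD, averaged across control plates, cut at about 5.2% in these data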
Large screens that a line does not name were inactive (follow-up assays come after a bar, where shown). Most compounds without a hit are left out; they make up all but 3.4% or so of the library.

Cc1ccc(N/N=C(\C#N)C(=N)N2CCCCCC2)cc1	SMARCA2 activ 8.3 | SMARCA2 conf 12 | GAL4-VP16 Luc 14
C#CCN1CC(COc2ccccc2)Oc2cccc(Oc3ccc(OC)cc3)c2S1(=O)=O (configuration not stated)	none (no result: HSP90 refold inh, HSF1 inhib, GAA850 FXN act, AI-2 QS mod)
CC(=O)Nc1cccc(-c2csc(Nc3cc(C)ccn3)n2)c1	none
CCC(=O)Nc1cc2nn(-c3ccc(OC)cc3)nc2cc1C	none
COc1cc(SC)ccc1C(=O)Nc1ccc(C)cc1	none
CC(C)(C)c1ccc2cccc(F)c2n1	SMARCA2 activ 9.4 (no result: HSP90 refold inh, HSF1 inhib, GAA850 FXN act, AI-2 QS mod) | SMARCA2 conf inactive | GAL4-VP16 Luc inactive
CCc1ccc2cc3c(cc2n1)C(=O)c1ccccc1-3	SMARCA2 activ 8.6 (no result: HSP90 refold inh, HSF1 inhib, GAA850 FXN act, AI-2 QS mod) | SMARCA2 conf 12 | GAL4-VP16 Luc 13
CC1Sc2ccc(C(=O)OCc3ccccc3Cl)cc2NC1=O (configuration not stated)	none (no result: HSP90 refold inh)
Cc1cccc(C(=O)NCCc2ccccc2)c1	SMARCA2 activ 10.7 | SMARCA2 conf inactive | GAL4-VP16 Luc 14.4
COc1cc(OCc2ccccc2)c2c(CCC(=O)O)cc(=O)oc2c1	SMARCA2 activ 8.5 (no result: HSP90 refold inh, HSF1 inhib, AI-2 QS mod) | SMARCA2 conf inactive | GAL4-VP16 Luc inactive
COc1cc(C(=O)Nc2ccc(NC(=O)c3ccccc3)nc2)cc(OC)c1OC	none
CC(OC(=O)Cn1nnc2ccccc21)C(=O)NC1CCCC1 (configuration not stated)	none
CCOc1ccc(C(=O)Nc2ccc3c(c2)C(=O)NC3=O)cc1	none
CC(C)NC(=O)C1(C#N)C=C1c1ccccc1 (configuration not stated)	SMARCA2 activ 9.4 (no result: HSP90 refold inh, HSF1 inhib, GAA850 FXN act, AI-2 QS mod) | SMARCA2 conf inactive | GAL4-VP16 Luc inactive
Nn1c(SCc2ccccc2)nc2ccccc21	SMARCA2 activ 12 | SMARCA2 conf 8.8 | GAL4-VP16 Luc 14
C/C(CC(=O)Nc1ccc2c(c1)OCO2)=N\NC(=O)c1ccccc1N	SMARCA2 activ 17 | SMARCA2 conf inactive | GAL4-VP16 Luc inactive
CCCCOc1ccc(C(=O)NC2CCCCN(C)C2=O)cc1 (configuration not stated)	none (no result: HSP90 refold inh, HSF1 inhib, GAA850 FXN act, AI-2 QS mod)
O=C(N/N=C/c1ccc2c(c1)OCO2)C1COc2ccccc2O1 (configuration not stated)	SMARCA2 activ 8.5 | SMARCA2 conf inactive | GAL4-VP16 Luc inactive
O=C(CN1CCN(Cc2ccccc2)CC1)N/N=C\c1ccccc1[N+](=O)[O-]	none (no result: HSP90 refold inh, HSF1 inhib, PG9 binder, GAA850 FXN act, AI-2 QS mod)
O=C(COC(=O)CNS(=O)(=O)c1cccc(Br)c1)NC(=O)Nc1ccc2c(c1)OCCO2	SMARCA2 activ 11 (no result: HSF1 inhib, AI-2 QS mod) | SMARCA2 conf inactive | GAL4-VP16 Luc inactive
CC(C)N1CCc2c(sc(NC(=O)c3ccco3)c2C(N)=O)C1	none
COc1cc2nc(C3CCC3)nc(N3CCN(c4ccccc4OC)CC3)c2cc1OC	SMARCA2 activ 9.4 | SMARCA2 conf inactive | GAL4-VP16 Luc inactive
Clc1cccc(Cc2c(-c3ccco3)nc3c4ccccc4ccn23)c1	SMARCA2 activ 24 (no result: HSP90 refold inh, HSF1 inhib, GAA850 FXN act, AI-2 QS mod) | SMARCA2 conf 12 | GAL4-VP16 Luc 10
CN1C(c2ccccc2)CC2CN(c3ccccc3)C(=O)C21 (configuration not stated)	none (no result: HSP90 refold inh, HSF1 inhib, PG9 binder, GAA850 FXN act, AI-2 QS mod)
Cc1cccc(NC(=O)c2nc[nH]c2C(=O)Nc2cc(Br)ccc2F)c1	none (no result: HSP90 refold inh, HSF1 inhib, AI-2 QS mod)
Cc1cccc(C(=O)N[C@H](C(=O)Nc2ncc(C)s2)C(C)C)c1	SMARCA2 activ 27 | SMARCA2 conf 26 | GAL4-VP16 Luc inactive
CC(=O)NCCc1ccc(C(=O)COC(=O)c2cccs2)cc1	SMARCA2 activ 8.6 (no result: HSP90 refold inh, HSF1 inhib, AI-2 QS mod) | SMARCA2 conf 9.8 | GAL4-VP16 Luc inactive
COC(=O)c1ccc(-c2nc(O)c(C)s2)cc1	none
C=CCN1C(=O)c2n[nH]c(COC)c2C1c1ccc(F)cc1 (configuration not stated)	none (no result: HSP90 refold inh, HSF1 inhib, GAA850 FXN act, AI-2 QS mod)

Screening results: PubChem BioAssay, several laboratories
